Growth data for six compounds are collected here from PubChem BioAssay (NCI).

“And” between values parts separate entries of the source, which are not always exact repeats. Equal entries are not always repeated. The panel holds about 83,000 compounds, 20% with a hit somewhere; the sample as a whole holds those more often.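 Values shown are percent growth following 48 h exposure of cells in 96-well plates to a single concentration of compound; below 10 was considered active.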 A number with no mark means an inactive call. The source made the active and inactive calls.

Among the test systems are MOLT-4 leukemia; SR leukemia; RPMI-8226 leukemia; OVCAR-8 ovarian; OVCAR-5 ovarian; OVCAR-4 ovarian; SK-OV-3 ovarian; IGROV1 ovarian; OVCAR-3 ovarian; HS 578T breast; NCI/ADR-RES ovarian; T-47D breast; BT-549 breast; MDA-MB-435 melanoma; SW-620 colon; MCF7 breast; HCT-116 colon; KM12 colon; HCC-2998 colon.
Holding throughout (experiment): NCI-60 one-dose screen, 48 h (100 = growth as untreated, 0 = no growth, -100 = all killed)
Holding throughout (conditions): 10 µM unless noted

In the case of `CC[C@H](C)[C@H]1O[C@]2(C=C[C@@H]1C)C[C@@H]1C[C@@H](C/C=C(\C)[C@@H](O[C@H]3C[C@H](OC)[C@@H](O[C@H]4C[C@H](OC)[C@@H](NC)[C@H](C)O4)[C@H](C)O3)[C@@H](C)/C=C/C=C3\CO[C@@H]4[C@H](O)C(C)=C[C@@H](C(=O)O1)[C@]34O)O2`, the growth with MOLT-4 leukemia was -42.3% (active); with SR leukemia, -32.4% (active); with RPMI-8226 leukemia, -30.7% (active); in the assay with OVCAR-8 ovarian, 10.7%; in the assay on OVCAR-5 ovarian, -34.5% (active); with OVCAR-4 ovarian, -1.85% (active). Also, the growth was -36.6% (active) with SK-OV-3 ovarian; -31.9% (active) in the assay with IGROV1 ovarian; -68.8% (active) in the assay on OVCAR-3 ovarian; -42.9% (active) with HS 578T breast; 0.588% (active) in the assay with NCI/ADR-RES ovarian; -27.6% (active) in the assay on T-47D breast. The growth in the assay with BT-549 breast is 3.48% (active); in the assay with MDA-MB-435 melanoma it was -83.4% (active); in the assay with SW-620 colon it was -68.1% (active); in the assay on MCF7 breast, -85% (active); in the assay with HCT-116 colon, -79% (active); in the assay with KM12 colon, -70.6% (active).

For `CCCCCCCCCCCCCCCC[n+]1ccccc1`, the growth is -61.5% (active) and -64.2% (active) in the assay on MOLT-4 leukemia; -32.3% (active) and -40.4% (active) in the assay on SR leukemia; -67.1% (active) and -42.5% (active) in the assay on RPMI-8226 leukemia; -72.2% (active) and -41.8% (active) in the assay on OVCAR-8 ovarian; -45.6% (active) and -15% (active) with OVCAR-5 ovarian; -5.49% (active) and -2.49% (active) with OVCAR-4 ovarian. For the same compound, the growth in the assay with SK-OV-3 ovarian was -43% (active) and -22.4% (active); with IGROV1 ovarian, -73% (active) and -60.1% (active); in the assay on OVCAR-3 ovarian it was -70.9% (active) and -51% (active); in the assay with HS 578T breast it was -26.3% (active) and -12.5% (active); with NCI/ADR-RES ovarian, 41.7% and 69.3%; in the assay with T-47D breast, 3.84% (active) and -0.991% (active). The growth with BT-549 breast is -50.8% (active) and -73.3% (active); in the assay on MDA-MB-435 melanoma, -82.2% (active) and -80.6% (active); in the assay with SW-620 colon it was -84.8% (active) and -29.2% (active); in the assay on MCF7 breast, -21.9% (active) and -2.32% (active); in the assay with HCT-116 colon, -65% (active) and -95.5% (active); in the assay with KM12 colon, -96.2% (active) and -81.6% (active).

Take `C[C@]12CCc3sc(Nc4ccc(O)cc4)nc3C1=CC[C@@H]1[C@@H]2CC[C@]2(C)C(=O)CC[C@@H]12`: the growth was 11% in the assay with MOLT-4 leukemia; 9.6% (active) with SR leukemia; -24.5% (active) in the assay with RPMI-8226 leukemia; 35.9% in the assay with OVCAR-8 ovarian; 117% in the assay on OVCAR-5 ovarian; 57.1% with OVCAR-4 ovarian. The growth was 108% in the assay on SK-OV-3 ovarian; 13.1% with IGROV1 ovarian; -31.7% (active) in the assay with OVCAR-3 ovarian; 53.6% with HS 578T breast; 68.6% in the assay on NCI/ADR-RES ovarian; 10.6% with T-47D breast. Further, the growth in the assay on BT-549 breast is 45.6%; in the assay on MDA-MB-435 melanoma, 35.3%; in the assay on SW-620 colon it was -32.2% (active); with HCT-116 colon, -72.4% (active); with HCC-2998 colon it was 97.7%; in the assay on KM12 colon it was 46.7%.

In the case of `O=P(O)(Nc1ccccc1)Nc1ccccc1`, the growth in the assay with MOLT-4 leukemia is 43.6%; in the assay with SR leukemia, 104%; in the assay with RPMI-8226 leukemia, 91.8%; in the assay on OVCAR-8 ovarian, 103%; in the assay with OVCAR-5 ovarian, 90.1%; in the assay with OVCAR-4 ovarian it was 99.9%. Besides, the growth in the assay on SK-OV-3 ovarian was 110%; with IGROV1 ovarian, 90.6%; with OVCAR-3 ovarian it was 94.4%; in the assay with HS 578T breast, 94.5%; in the assay on NCI/ADR-RES ovarian, 76.9%; in the assay on T-47D breast it was 97%. For the same compound, the growth in the assay on BT-549 breast was 100%; in the assay with MDA-MB-435 melanoma it was 88.5%; in the assay on SW-620 colon, 86.2%; in the assay with MCF7 breast, 97.3%; in the assay with HCT-116 colon it was 89.1%; with KM12 colon, 95.9%.

On to `CC1=C([Te]c2ccccc2)C(=O)c2ccccc2C1=O`, for which the growth was 31.4% in the assay on MOLT-4 leukemia; 21.4% with SR leukemia; -32.9% (active) in the assay on RPMI-8226 leukemia; -15.9% (active) with OVCAR-8 ovarian; -72.3% (active) with OVCAR-5 ovarian; -72.4% (active) in the assay with OVCAR-4 ovarian. The growth in the assay with SK-OV-3 ovarian is -37.8% (active); in the assay on IGROV1 ovarian, -21.5% (active); with OVCAR-3 ovarian it was -77.5% (active); in the assay on HS 578T breast, -22.4% (active); with NCI/ADR-RES ovarian, -23.1% (active); in the assay with T-47D breast, -51.9% (active). The growth with BT-549 breast is -30.7% (active); with MDA-MB-435 melanoma, -3.36% (active); with SW-620 colon it was -88.2% (active); in the assay with HCT-116 colon it was -40.5% (active); with HCC-2998 colon, -66.4% (active); in the assay with KM12 colon, -60.7% (active).

For the compound `N[C@@H](CCC(=O)CCl)C(=O)O`, the growth is 99.9% [20 µM] in the assay on MOLT-4 leukemia; 71.3% [20 µM] in the assay on SR leukemia; 111% [20 µM] with RPMI-8226 leukemia; 108% [20 µM] with OVCAR-8 ovarian; 98% [20 µM] in the assay on OVCAR-5 ovarian; 112% [20 µM] with OVCAR-4 ovarian. Besides, the growth in the assay with SK-OV-3 ovarian was 108% [20 µM]; in the assay on IGROV1 ovarian, 99.5% [20 µM]; in the assay with OVCAR-3 ovarian, 110% [20 µM]; in the assay with HS 578T breast, 109% [20 µM]; in the assay with NCI/ADR-RES ovarian it was 104% [20 µM]; in the assay with T-47D breast, 93% [20 µM]. For the same compound, the growth in the assay with BT-549 breast was 108% [20 µM]; in the assay with MDA-MB-435 melanoma, 103% [20 µM]; in the assay with SW-620 colon it was 97.9% [20 µM]; in the assay on HCT-116 colon it was 104% [20 µM]; with HCC-2998 colon, 111% [20 µM]; in the assay on KM12 colon it was 100% [20 µM].
